# Data: PMC5540273 (PLoS ONE, 2017)
# Tests used:
# Settings in all cases: concentration: 1 μM, replicates: in singlicate; n = 1
# WNK1 = test system: WNK1
# WNK2 = test system: WNK2
# WNK3 = test system: WNK3
# WNK4 = test system: WNK4
# YANK1 = test system: T1, YANK1
# T1 construct: gene STK32A
# YANK2 = test system: T2, YANK2
# T2 construct: gene STK32B
# YANK3 = test system: T3, YANK3
# T3 construct: gene STK32C
# YES = test system: T4, YES
# T4 construct: gene YES1
# YSK1 = test system: T5, YSK1
# T5 construct: gene STK25
# YSK4 = test system: T6, YSK4
# T6 construct: gene MAP3K19
# 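Also: KINOMEscan kinase panel screen.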
SMILES,%Inh (WNK1) [%],%Inh (WNK2) [%],%Inh (WNK3) [%],%Inh (WNK4) [%],%Inh (YANK1) [%],%Inh (YANK2) [%],%Inh (YANK3) [%],%Inh (YES) [%],%Inh (YSK1) [%],%Inh (YSK4) [%]
CCn1c(-c2nonc2N)nc2c(-c3ccccc3)ncc(OCCCN)c21.O=C(O)C(F)(F)F.O=C(O)C(F)(F)F [GSK260205],22,14,32,15,99.4,87,50,28,23,99.6
Cl.Cl.NCC(NC(=O)c1cc(-c2cccnc2)c(-c2ccnc3[nH]ccc23)s1)c1ccccc1 (centres unmarked) [GSK1323434],2,0,80,50,26,0,14,18,17,84
Cc1ccc(O)cc1Nc1ccnc2cc(-c3ccc(CN4CCCCC4)o3)ccc12 [GW557777],0,0,0,0,10,0,0,99.8,0,13
Cc1ccc(Nc2ccnc(Nc3ccc(C)c(F)c3)n2)cc1O.Cl [GW582868],41,12,31,49,1,0,1,53,0,25
Cc1cc(-c2ccnc(Nc3cccc(C#N)c3)n2)cc(C)c1O [GSK1440913],7,0,4,26,7,0,13,19,4,97
CN(c1ccc(NC(=O)N2CCN(CCCN3CCOCC3)CC2)cc1)c1ccnc(Nc2ccc(CS(C)(=O)=O)cc2)n1.Cl [GW830899],0,0,0,0,0,0,0,4,0,81
N#CC1(c2cccc(C(=O)Nc3cccc(Oc4ccc5nc(NC(=O)C6CC6)sc5n4)c3)c2)CC1,6,0,0,0,0,9,0,98.7,37,98.9
COc1ccc(NC(=O)c2ccoc2)cc1-c1ccc(C(=O)NCC2CC2)cc1 [GW810437],9,0,12,0,0,13,12,0,0,34
Cc1ccccc1CC(=O)N1CCc2cc(-c3cn(C)c4ncnc(N)c34)ccc21 [GSK2603346],18,25,50,8,7,0,22,18,54,84
Nc1cccc(-c2ccc3c(N)n[nH]c3c2)c1 [GSK2193613],6,0,7,0,9,0,25,0,22,96.4
Cl.Cl.NC(CNC(=O)c1cc(Br)c(-c2ccnc3[nH]ccc23)s1)c1ccccc1 (centres unmarked) [GSK1322949],1,0,24,20,22,0,0,2,28,94.8
COc1ccc(C)c(Nc2ccnc(Nc3ccc(-c4cnc[nH]4)cc3)n2)c1.Cl [GW784041],0,0,0,0,0,0,0,29,0,7
COc1cccc(NC(=O)NCCNc2ccnc(Nc3ccc(F)cc3)n2)c1 [GSK1379879],5,22,22,46,0,0,0,0,0,44
COc1cc(Nc2nccc(N3CCC(NS(=O)(=O)c4ccc(NC(C)=O)cc4)CC3)n2)cc(OC)c1OC [GSK1379825],0,16,25,23,2,7,0,39,16,32
COc1ccc(C2=C(Nc3cccc(O)c3)C(=O)NC2=O)cc1 [SB-390766],16,99.7,34,87,0,0,17,0,0,44
CN(C)CCOc1ccc(-c2cc(-c3ccc(Cl)c(O)c3)c(-c3ccncc3)[nH]2)cc1.Cl.Cl [SB-684387],11,21,47,33,26,28,0,55,13,27
O=C(O)C(F)(F)F.O=c1[nH]ccc2nc(N[C@@H]3CCNC3)nc(Nc3cc(Cl)cc(Cl)c3)c12 [GSK2188764],8,26,30,0,40,0,9,12,82,99.7
Cc1ccc(O)cc1Nc1ccnc2ccc(C(C)(C)C)cc12 [GW856805],38,0,21,0,29,4,45,76,1,48
CC(=O)Nc1cn2nc(Oc3cccc(NC(=O)c4cccc(C(F)(F)F)c4)c3)ccc2n1,0,0,0,0,0,0,0,96.2,0,99.9
CCn1cnc2c(NCc3ccccc3)ncnc21 [SKF-96418],12,0,43,16,0,19,0,0,0,10
CN(c1ccc(F)c(NC(=O)c2cccc(OC(C)(C)C#N)c2Cl)c1)c1ccc2nc(NC(=O)C3CC3)sc2n1,0,19,0,0,0,0,0,91.4,0,20
O=C(O)C(F)(F)F.O=c1[nH]ccc2nc(N[C@@H]3CCNC3)nc(Nc3ccc4c(c3)S(=O)(=O)CC4)c12 [GSK2181306],0,29,0,0,70,0,8,20,97.4,99.7

SMILES,%Inh (WNK1) [%],%Inh (WNK2) [%],%Inh (WNK3) [%],%Inh (WNK4) [%],%Inh (YANK1) [%],%Inh (YANK2) [%],%Inh (YANK3) [%],%Inh (YES) [%],%Inh (YSK1) [%],%Inh (YSK4) [%]
COc1cccc(-c2nc(-c3ccccc3)[nH]c2-c2ccncc2)c1 [SB-610250],9,0,33,29,10,4,0,8,100,100
Cl.N#CCc1ccc(Nc2nccc(Nc3ccc(Oc4ccccc4)cc3)n2)cc1 [GW639905],15,0,28,6,3,0,10,74,0,41
NCCC(NC(=O)c1cc(Br)c(-c2ccnc3[nH]ccc23)s1)c1ccccc1.O=C(O)C(F)(F)F.O=C(O)C(F)(F)F (centres unmarked) [GSK1307810],0,0,24,37,10,0,18,14,4,97.3
Nc1ncc(-c2ccc3nccc(-c4ccncc4)c3c2)cc1S(=O)(=O)N1CCCCC1 [GSK1693850],1,4,13,64,5,0,0,10,13,69
CN(C)CCNS(=O)(=O)c1ccc(-c2ccnc3[nH]ccc23)cc1 [GSK977620],0,0,0,0,21,0,27,16,78,88
Cc1cccc(Nc2nc(N[C@H]3CCCC[C@H]3N)ncc2C(N)=O)c1.Cl [GSK986310],9,30,32,0,50,46,51,44,54,82
CN1CCN(Cc2ccc(NC(=O)Nc3ccc(N(C)c4ccnc(Nc5ccc(CS(C)(=O)=O)cc5)n4)cc3)cc2)CC1.Cl [GW827654],36,45,42,0,19,0,6,0,7,100
Cn1cc(-c2ccc3c(c2)CCN3C(=O)Cc2cc(F)cc(F)c2F)c2c(N)ncnc21 [GSK2634140],13,8,23,14,29,13,0,15,23,96.7
O=C(Nc1n[nH]c2cc(-c3cccs3)ccc12)C1CC1 [SB-731284],40,0,0,0,19,0,0,0,0,94
Cn1cc(-c2cnc(N)c3c(-c4ccc5c(c4)CCN5C(=O)Cc4ccccc4)csc23)cn1 [GSK2593074],0,0,0,0,0,0,0,55,6,43
CN(c1ccc2c(c1)nc(NCc1ccccc1)n2C)c1ccnc(Nc2ccc(CS(C)(=O)=O)cc2)n1.Cl [GW811603],0,2,11,0,0,0,0,0,0,97.3
Cc1ccc(NC(=O)c2cccc(N3CCCCC3)c2)cc1-c1ccc(C(=O)NCC2CC2)cc1 [GSK1917008],13,0,2,10,9,11,22,10,12,35
c1ccc(Oc2ccc(Nc3ccnc4cc(-c5ccc(CN6CCCCC6)o5)ccc34)cc2)nc1 [GW567143],2,39,24,25,0,0,17,51,0,32
O=C(Nc1c(F)cccc1F)c1cc(C(=O)c2ccccc2F)c[nH]1 [GSK1326180],8,0,0,0,1,0,0,0,10,0
Cc1ccc(C)c(NC(=O)Nc2ccc(C)c(-c3ccc(C(=O)Nc4ccncc4)cc3)c2)c1 [GSK1398473],17,97.6,11,17,7,0,15,29,0,87
CN(C)c1ncnc2nc[nH]c12 [SKF-31736],15,0,10,13,0,0,0,0,0,10
Cc1ccc(NC(=O)c2ccc(Cl)c(Cl)c2)cc1-c1ccc(C(=O)Nc2ccncc2)cc1 [GSK1398460],0,0,0,17,12,7,22,29,26,83
CCOc1nccc(-c2c(-c3ccc(F)cc3)ncn2C2CCNCC2)n1 [SB-249175],25,4,4,0,52,36,0,0,2,37
Nc1ncc(-c2cn[nH]c2)c2scc(-c3ccc4c(c3)CCN4C(=O)Cc3ccccc3)c12 [GSK2593067],4,31,52,23,3,0,30,57,6,81
COC(=O)Nc1nc2ccc(Oc3ccc(CC(=O)Nc4cc(C(F)(F)F)ccc4F)cc3)cc2[nH]1 [GW680903],0,4,21,48,9,0,0,8,3,42
Cc1ccc(-c2ccc3occ(-c4ccc(S(C)=O)cc4)c3c2)nn1 (centres unmarked),0,18,0,0,0,1,24,0,1,4
COc1cccc2c(-c3ccncc3)c(-c3ccc(F)cc3)nn12 [GW468513],0,0,31,24,65,72,72,15,4,6
